Structures are written as SMILES. About 83,000 compounds went through this panel and 20% of them were active in at least one assay; those are over-represented in the sample as a whole.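 Note: values are percent growth. 100 is the growth of untreated cells, values between 100 and 0 indicate rising inhibition; between -100 and 0 indicates cell death.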 Unmarked numbers belong to inactive results. The source made the active and inactive calls. The calls were made as follows: active = growth percent below 10; inactive = the rest.

For 16 compounds, growth results are on record in PubChem BioAssay (NCI).

Test systems include T-47D breast; BT-549 breast; MDA-MB-435 melanoma; SW-620 colon; MCF7 breast; HCT-116 colon; HCC-2998 colon; KM12 colon.
Test in all cases: NCI-60 one-dose screen, 48 h (100 = growth as untreated, 0 = no growth, -100 = all killed)
Conditions in all cases: 10 µM unless noted

`N#CC1=C(N)Oc2c(c(=O)[nH]c3ccc(Cl)cc23)C12C(=O)c1ccccc1C2=O`: the growth in the experiment on T-47D breast was 98.2%; in the experiment on BT-549 breast it was 89%; with MDA-MB-435 melanoma, 92.6%; with SW-620 colon, 86.5%; in the experiment on MCF7 breast, 96.4%; in the experiment on HCT-116 colon, 95.7%. Also, the values for the growth with HCC-2998 colon and in the experiment with KM12 colon were 109% and 90.7%, respectively.

Regarding `CC(C)c1ccc(C(=O)Nc2nc3ccc(O)c(CN(C)C)c3s2)cc1`, the growth with T-47D breast is 77.8%; in the experiment on BT-549 breast it was 73.6%; in the experiment with MDA-MB-435 melanoma, 55.4%; with SW-620 colon, 36.2%; with MCF7 breast, 80.5%; in the experiment on HCT-116 colon, 47.3%. Also, the growth was 63.7% with HCC-2998 colon and 36% with KM12 colon.

As to `COc1ccc(C2=C(Br)C(=O)c3nc(C)ccc3C2=O)cc1`, the growth in the experiment with T-47D breast is 72.8%; in the experiment with BT-549 breast, 93.4%; with MDA-MB-435 melanoma, 103%; in the experiment on SW-620 colon it was 27.2%; in the experiment with MCF7 breast it was 74.7%; in the experiment on HCT-116 colon, 74.1%. Besides, the values for the growth with HCC-2998 colon and in the experiment with KM12 colon were 104% and 91.9%, respectively.

In the case of `COc1ccccc1NC(=O)N=Nc1c(O)[nH]c2ccccc12`, the growth with T-47D breast was 68.6%; in the experiment with BT-549 breast, 97.9%; in the experiment with MDA-MB-435 melanoma it was 91%; in the experiment on SW-620 colon it was 84.4%; in the experiment with MCF7 breast, 59%; in the experiment with HCT-116 colon, 93%. The values for the growth with HCC-2998 colon and in the experiment on KM12 colon were 94.4% and 94.8%, respectively.

`C=C(C)[C@@H]1CC[C@]2(C(=O)O)CC[C@]3(C)[C@H](CC[C@@H]4[C@@]5(C)CCC(NC(=O)c6cccc(OC(C)=O)c6OC(C)=O)C(C)(C)[C@@H]5CC[C@]43C)[C@@H]12` (stereo partly drawn): the growth was 20.9% in the experiment on T-47D breast; 16.5% in the experiment on BT-549 breast; -56.4% (active) with MDA-MB-435 melanoma; 2.79% (active) in the experiment on SW-620 colon; 4.17% (active) with MCF7 breast; -38.6% (active) in the experiment on HCT-116 colon. Further, the growth in the experiment on HCC-2998 colon is 12%; in the experiment with KM12 colon, 12.1%.

Consider `N#Cc1ccc(O)c(C2=NCC(c3ccccc3)O2)c1` (stereo not drawn), for which the growth in the experiment with T-47D breast was -5.7% (active); with BT-549 breast, 31.9%; in the experiment on MDA-MB-435 melanoma it was 57.8%; with SW-620 colon it was 28.6%; with MCF7 breast, 25.3%; in the experiment on HCT-116 colon it was 17.5%. Moreover, the growth is 47.8% in the experiment with HCC-2998 colon and 37.2% in the experiment on KM12 colon.

Turning to `CCOc1ccc(NC(=O)CSc2oc(-c3ccccc3)nc2S(=O)(=O)c2ccc(C)cc2)cc1`, the growth was 57.4% in the experiment on T-47D breast; 94% with BT-549 breast; 87.4% with MDA-MB-435 melanoma; 74.3% in the experiment with SW-620 colon; 61.9% in the experiment with MCF7 breast; 23.8% in the experiment on HCT-116 colon. The growth in the experiment on HCC-2998 colon was 82.6%; in the experiment with KM12 colon, 65.4%.

For `CS(=O)(=O)Nc1cncc(-c2ccc3ncnc(Nc4cncc(Cl)c4)c3c2)c1`, the growth in the experiment with T-47D breast is 2.52% (active); with BT-549 breast it was 72.6%; in the experiment on MDA-MB-435 melanoma it was 103%; in the experiment with SW-620 colon, 107%; in the experiment with MCF7 breast, 55.6%; with HCT-116 colon, 91.3%. Further, the growth was 95% in the experiment with HCC-2998 colon and 84.7% with KM12 colon.

Turning to `COC(=O)Nc1nc2ccc(S(=O)c3ccccc3)cc2[nH]1` (stereo not drawn), the growth in the experiment with T-47D breast is 89.1%; in the experiment on BT-549 breast, 77.9%; with MDA-MB-435 melanoma, -33.4% (active); in the experiment on SW-620 colon it was 27.2%; in the experiment on MCF7 breast, 44.1%; in the experiment with HCT-116 colon, 39.4%. Also, the growth in the experiment with HCC-2998 colon was 74.1%; in the experiment with KM12 colon, 31.6%.

With `Cc1cc(C(=O)O)c(C)n1-c1cccc(C(=O)O)c1`, the growth is 84.1% in the experiment on T-47D breast; 83.3% with BT-549 breast; 100% with MDA-MB-435 melanoma; 44.6% in the experiment on SW-620 colon; 61.2% in the experiment with MCF7 breast; 35.3% with HCT-116 colon. Also, the growth was 101% in the experiment with HCC-2998 colon and 97.8% in the experiment on KM12 colon.

Take `CCCCCCCC[C@@H]1N[C@@H](C(=O)OC)Cc2c1[nH]c1ccccc21`: the growth in the experiment with T-47D breast is 92.7%; in the experiment with BT-549 breast it was 105%; in the experiment on MDA-MB-435 melanoma, 99.8%; in the experiment on SW-620 colon, 94.6%; in the experiment on MCF7 breast it was 92%; in the experiment with HCT-116 colon, 95.7%. The growth in the experiment with HCC-2998 colon is 107%; in the experiment with KM12 colon it was 99.7%.

On to `Cc1ccc2c(c1)=C/C(=C\c1cc(-c3ccccc3)oc1O)C(=O)N=2`, for which the growth in the experiment on T-47D breast was 97.7%; in the experiment with BT-549 breast, 94.3%; with MDA-MB-435 melanoma, 110%; in the experiment on SW-620 colon it was 107%; in the experiment on MCF7 breast it was 89.2%; in the experiment on HCT-116 colon, 93.1%. Further, the growth is 115% with HCC-2998 colon and 100% with KM12 colon.

In the case of `O=CN1N=C(c2cccc(Nc3ccnc4cc(Cl)ccc34)c2)CC1c1ccccc1` (stereo not drawn), the growth in the experiment on T-47D breast was 45.5%; in the experiment on BT-549 breast it was 35.7%; in the experiment on MDA-MB-435 melanoma, -34.4% (active); in the experiment with SW-620 colon, 34.2%; in the experiment on MCF7 breast it was 19.3%; with HCT-116 colon, 7.26% (active). Besides, the values for the growth in the experiment with HCC-2998 colon and with KM12 colon were 12.4% and 19.7%, respectively.

With `COc1cc(OCc2cccc(Br)c2C)cc(OC)c1C=O`, the growth in the experiment with T-47D breast was 37.8%; with BT-549 breast it was 70.9%; in the experiment on MDA-MB-435 melanoma it was 87.8%; in the experiment with SW-620 colon it was 88.6%; with MCF7 breast, 63.9%; in the experiment with HCT-116 colon it was 68%. Besides, the growth is 96.5% in the experiment on HCC-2998 colon and 94.5% in the experiment on KM12 colon.

For the compound `Oc1ccc(Cl)cc1/C=N\NC(=S)N/N=C/c1cc(Cl)ccc1O`, the growth in the experiment on T-47D breast was 49.9%; with BT-549 breast, 52.7%; with MDA-MB-435 melanoma, 33.9%; in the experiment on SW-620 colon, 50.3%; with MCF7 breast, 28.3%; in the experiment on HCT-116 colon it was 16%. Also, the growth in the experiment with HCC-2998 colon was 41.3%; in the experiment on KM12 colon, 28.6%.

For the compound `COCCNC(=O)Nc1ccc2nc(-c3cccs3)c(-c3cccs3)nc2c1`, the growth in the experiment with T-47D breast is 58.1%; in the experiment on BT-549 breast, 94.4%; in the experiment on MDA-MB-435 melanoma it was 94.1%; with SW-620 colon it was 89.2%; with MCF7 breast, 78.9%; in the experiment with HCT-116 colon it was 92.7%. For the same compound, the growth is 101% in the experiment with HCC-2998 colon and 95.2% in the experiment on KM12 colon.
